# Earlier results as cited in PubChem BioAssay AID977611.
# In all, about 3,900 compounds went through this assay and about 3,900 (100%) were called active. No cut-off is given here; in the data, nearly all actives have Kd up to about 4200 µM. The set was probably picked from earlier hits. The list shows a part of the results. Where a SMILES comes first, the peptide text is derived from it. Non-standard residues stand in square brackets, D forms with d. Square brackets hold non-standard residues; d marks the D form. Residues, ends and D or L forms follow the SMILES beside them. Peptide text beside a SMILES is read from it. [ ]: non-standard residue; d: D form. * marks the point of attachment. Orn(CH(NH2)2) = NC(N)NCCC[C@H](N)C(=O)O; AMC = Cc1cc(=O)oc2cc(N*)ccc12; pGlu = O=C1CC[C@@H](C(=O)O)N1
# Assay: PubChem AID 977611
# Settings: PDB protein-ligand complexes, literature Kd
molecule,measurement,setting,value
Cc1n[nH]c(C)c1CCCOc1cc(C(=O)O)ccc1F,Kd,"protein: Transthyretin (V122I mutation), PDB entry 4hiq",6.2 nM (active)
OCCOCCOCCOCCOCCOCCOCCOCCOCCOCCOCCOCCOCCOCCOCCOCCOCCOCCOCCOCCOCCOCCOCCOCCOCCO,Kd,"protein: Prostaglandin-H2 D-isomerase L-PGDS C65A mutant, PDB entry 4oru",210000 nM (active)
same,Kd,"protein: Prostaglandin-H2 D-isomerase L-PGDS C65A-K59A double mutant, PDB entry 4orx",297000 nM (active)
same,Kd,"protein: Prostaglandin-H2 D-isomerase L-PGDS C65A-K59A double mutant, PDB entry 4ory",297000 nM (active)
OC[C@@H]1O[C@@H](O[C@@H]2[C@@H](O)[C@H](O[C@@H]3CO[C@@H](O)[C@H](O)[C@H]3O)OC[C@H]2O)[C@H](O)[C@H]1O,Kd,"protein: SUGAR TRANSPORTER SOLUTE-BINDING PROTEIN, PDB entry 4c1u",81 nM (active)
OC[C@@H]1O[C@@H](O[C@H]2[C@H](O[C@@H]3CO[C@@H](O[C@@H]4CO[C@@H](O)[C@H](O)[C@H]4O)[C@H](O)[C@H]3O)OC[C@@H](O)[C@@H]2O)[C@H](O)[C@H]1O,Kd,"protein: SUGAR TRANSPORTER SOLUTE-BINDING PROTEIN, PDB entry 4c1t",70.8 nM (active)
Nc1[nH]c(=S)nc2nc[nH]c12,Kd,"protein: 6-hydroxymethyl-7,8-dihydropterin pyrophosphokinase, PDB entry 4m5n",7500 nM (active)
CC(C)C[C@H](NC(=O)[C@@H]1CCC(=O)N1)C(=O)N[C@@H](Cc1ccc(O)cc1)C(=O)N[C@@H](CCC(=O)O)C(=O)N[C@H](C=O)CC(N)=O (tested in a mixture with another compound) ([pGlu]LYEN-aldehyde),Kd,"protein: Sortilin, PDB entry 4po7",85 nM (active)
H-PDYFL-OH,Kd,"protein: Serine/threonine-protein phosphatase 2A activator PTPA, PDB entry 4ny3",49500 nM (active)
C[C@H](NC(=O)[C@@H]1CCCN1)C(=O)N[C@@H](CCCNC(N)N)C(=O)N1CCC[C@H]1C(=O)N1CCC[C@H]1C(=O)N[C@@H](CCCCN)C(=O)N1CCC[C@H]1C(=O)N[C@@H](CCCNC(N)N)C(=O)N1CCC[C@H]1C(=O)N[C@@H](CCCNC(N)N)C(=O)N[C@@H](CCCNC(N)N)C(=O)O (H-PA[Orn(CH(NH2)2)]PPKP[Orn(CH(NH2)2)]P[Orn(CH(NH2)2)][Orn(CH(NH2)2)]-OH),Kd,"protein: SH3-domain of CIN85, PDB entry 2bz8",2500 nM (active)
CC(C)C[C@H](NC(=O)[C@H](CC(N)=O)NC(=O)[C@H](CC(C)C)NC(=O)[C@@H](NC(=O)[C@@H](NC(=O)[C@@H]1CCCN1C(=O)[C@H](CCCNC(N)N)NC(=O)[C@H](CCCCN)NC(=O)[C@@H]1CCCN1)[C@@H](C)O)[C@@H](C)O)C(=O)N[C@@H](Cc1ccccc1)C(=O)O (HELM PEPTIDE1{P.K.[NC(N)NCCC[C@H](N[*:1])C(=O)[*:2]].P.T.T.L.N.L.F}$$$$V2.0),Kd,"protein: Mitogen-activated protein kinase 8 isoform 4, PDB entry 1ukh",420 nM (active)
CC(C)C[C@H](NC(=O)[C@H](CCCCN)NC(=O)[C@H](CCCCN)NC(=O)[C@H](CC(C)C)NC(=O)[C@@H]1CCCN1C(=O)[C@H](CCCCN)NC(=O)[C@@H]1CCCN1)C(=O)N[C@@H](CCCNC(N)N)C(=O)N[C@@H](Cc1ccccc1)C(=O)N[C@@H](CC(=O)O)C(=O)O (H-PKPLKKL[Orn(CH(NH2)2)]FD-OH),Kd,"protein: phospho-CDK2/cyclin A, PDB entry 1h25",1800 nM (active)
CC(C)C[C@H](NC(=O)[C@@H](NC(=O)[C@@H](N)CO)C(C)C)C(=O)NCC(=O)N[C@@H](CCCCN)C(=O)N[C@@H](CCCNC(N)N)C(=O)N[C@@H](CCCCN)C(=O)N[C@@H](CCCNC(N)N)C(=O)N[C@@H](Cc1cnc[nH]1)C(=O)O (H-SVLGK[Orn(CH(NH2)2)]K[Orn(CH(NH2)2)]H-OH),Kd,"protein: IMPORTIN SUBUNIT ALPHA-1A, PDB entry 2yns",25 nM (active)
CC(C)C[C@H](NC(=O)[C@@H](NC(=O)[C@@H](N)[C@@H](C)O)C(C)C)C(=O)NCC(=O)N[C@@H](CCCCN)C(=O)N[C@@H](CCCNC(N)N)C(=O)N[C@@H](CCCCN)C(=O)O (H-TVLGK[Orn(CH(NH2)2)]K-OH),Kd,"protein: IMPORTIN SUBUNIT ALPHA-1A, PDB entry 4b8p",140 nM (active)
CSCC[C@H](NC(=O)[C@H](Cc1cnc[nH]1)NC(=O)[C@H](CCC(N)=O)NC(=O)[C@H](CCCNC(N)N)NC(=O)[C@H](CCC(=O)O)NC(=O)[C@H](Cc1ccccc1)NC(=O)[C@H](CCCCN)NC(=O)[C@H](C)NC(=O)[C@H](C)NC(=O)[C@H](C)NC(=O)[C@@H](NC(=O)[C@H](CCC(=O)O)NC(=O)[C@@H](N)CCCCN)[C@@H](C)O)C(=O)N[C@@H](CC(=O)O)C(=O)N[C@@H](CO)C(N)=O (H-KETAAAKFE[Orn(CH(NH2)2)]QHMDS-NH2),Kd,"protein: Ribonuclease S(RNase S), PDB entry 1j7z",20 nM (active)
same,Kd,"protein: Ribonuclease S(RNase S), PDB entry 1j80",300 nM (active)
same,Kd,"protein: Ribonuclease S(RNase S), PDB entry 1j81",80 nM (active)
CC(C)C[C@H](N)C(=O)NCC(=O)N[C@@H](CCCCN)C(=O)N[C@@H](CCCNC(N)N)C(=O)N[C@@H](CCCCN)C(=O)N[C@@H](Cc1ccc(O)cc1)C(=O)O (H-LGK[Orn(CH(NH2)2)]KY-OH),Kd,"protein: IMPORTIN SUBUNIT ALPHA-2, PDB entry 4ba3",2900 nM (active)
CC(=O)NCCCC[C@H](NC(=O)[C@H](CCCCN)NC(=O)[C@H](Cc1cnc[nH]1)NC(=O)[C@H](CCCNC(N)N)NC(C)=O)C(=O)Nc1ccc2c(C)cc(=O)oc2c1 (Ac-[Orn(CH(NH2)2)]HKK(Ac)-{AMC}),Kd,"protein: NAD-dependent protein deacetylase sirtuin-3, mitochondrial, PDB entry 4fz3",184000 nM (active)
CSCC[C@H](NC(=O)[C@H](CC(C)C)NC(=O)[C@H](CCCCN)NC(=O)[C@H](CCCCN)NC(=O)[C@H](Cc1cnc[nH]1)NC(=O)[C@H](CCCNC(N)N)NC(=O)[C@@H](N)CO)C(=O)N[C@@H](Cc1ccccc1)C(=O)N[C@@H](CCCCN)C(=O)O (H-S[Orn(CH(NH2)2)]HKKLMFK-OH),Kd,"protein: phospho-CDK2/cyclin A, PDB entry 1h26",2900 nM (active)
CC(C)C[C@H](N)C(=O)NCC(=O)N[C@@H](CCCCN)C(=O)N[C@@H](CCCNC(N)N)C(=O)N[C@@H](CCCCN)C(=O)N[C@@H](CCCNC(N)N)C(=O)N[C@@H](Cc1cnc[nH]1)C(=O)O (H-LGK[Orn(CH(NH2)2)]K[Orn(CH(NH2)2)]H-OH),Kd,"protein: IMPORTIN SUBUNIT ALPHA, PDB entry 2ynr",1700 nM (active)
NC1=NC(=O)c2ccccc2C1,Kd,"protein: proCaspase-6, PDB entry 4n6g",3400 nM (active)
CN(C)C1=NC(=O)c2ccccc2C1,Kd,"protein: Caspase-6, PDB entry 4n7j",3400 nM (active)
CCCCCCCCCCCCCCCC(=O)OC[C@@H](CO[P+](O)(O)O[C@@H]1[C@H](O)[C@H](O)[C@@H](O[P+](O)(O)O)[C@H](O[P+](O)(O)O)[C@H]1O)OC(=O)CCCCCCCCCCCCCCC,Kd,"protein: Steroidogenic factor 1 SF-1, PDB entry 4qk4",250 nM (active)
CCCCCCCCCCCCCCCC(=O)OC[C@@H](CO[P+](O)(O)OC1[C@H](O)[C@H](O[P+](O)(O)O)C(O[P+](O)(O)O)[C@H](O[P+](O)(O)O)[C@H]1O)OC(=O)CCCCCCCCCCCCCCC (some centres undefined),Kd,"protein: Steroidogenic factor 1 SF-1, PDB entry 4qjr",80 nM (active)
H-ANSNNPDWDF-OH,Kd,"protein: Humanized KR127 Fab, PDB entry 2eh8",11 nM (active)
H-ATPAWN-OH,Kd,"protein: mRNA-capping enzyme subunit beta Pct1, PDB entry 4pn1",680 nM (active)
H-NDWLLPSY-OH,Kd,"protein: Microtubule-associated protein 1 light chain 3 (C32I, C119S, C122S mutation), PDB entry 4eoy",326 nM (active)
H-GASDGSGWSSENNPW-OH,Kd,"protein: protein TolB, PDB entry 2ivz",920 nM (active)
